Screening data from PubChem.
CDC25B-CDK2 inh = human CDC25B-CDK2/CyclinA binding inhibition; actives 0.72% (n = 94,000); z-score (test concentration not listed); P30305+P24941; HTRF CDC25B-CDK2/CyclinA binding, anti-His/anti-Flag; active compounds read high; in the data active means z-score above about 3.2
HIV TAR-Tat = HIV-1 TAR-Tat binding disruption | z-score (test concentration not listed) | actives 0.6% (n = 100,000) | HIV-1 TAR RNA, Tat peptide displacement FRET; active compounds read high | AID 1259389; active means z-score of 3 or more in at least 2 runs
Numbers stand for hits; . = inactive; / = no result shown. Rows were chosen to be rich in hits. Some 0.86% of all compounds tested hit in one or more screens of this group.

SMILES | CDC25B-CDK2 inh | HIV TAR-Tat
CN1C(C(=O)Nc2sc3c(c2C(N)=O)CCCC3)=CC(c2ccco2)=NS1(=O)=O | . | .
CC1(C(=O)NC2CCCCC2)Cn2c(ccc2-c2ccco2)C(=O)N1Cc1ccco1 (configuration not stated) | / | .
Cc1cc(N2CCN(CCO)CC2)n2nc(-c3ccccc3)nc2n1 | . | .
Cc1noc(-c2ccccc2)c1NC(=O)NCC1COc2ccccc2O1 (configuration not stated) | 7 | /
O=c1cc(CSc2nc3ccccc3s2)[nH]c2nc3ccccc3n12 | . | .
Cc1cccc(CSc2nc3c(c(=O)[nH]2)C(c2cc(F)cc(F)c2)CC(=O)N3)c1 (configuration not stated) | . | .
CCOc1cc(C2Nc3cccc4cccc(c34)N2)ccc1O | . | 8
COc1ccc2nc(Nc3sc4c(c3C(N)=O)CCCC4)sc2c1 | 4.27 | .
CC1CCCN(c2nnc(NC(=O)Nc3ccc(F)cc3)s2)C1 (configuration not stated) | . | .
O=C(O)c1ccc2c(c1)C1C=CCC1C(c1cccc(F)c1)N2 (configuration not stated) | . | 9.3
Cc1cc(Nc2ccccc2C)n2cnnc2n1 | . | .
CCOc1ccc(Oc2nc(C)nc3sc(C)c(C)c23)cc1 | / | 7.5
CC(=O)Nc1ccc(S(=O)(=O)Nc2cccc(C(=O)Nc3ccccc3C(=O)O)c2)cc1 | . | /
CN1C(=O)CSc2ccc(NC(=O)Nc3cccnc3)cc21 | 19 | .
Cc1ccc(-c2ccccc2)n1-c1cccnc1 | 17.4 | .
CC(C)(C)n1cnc2cc(NCc3ccco3)ccc21 | . | .
CN(Cc1ccco1)C(=O)CN(C)S(=O)(=O)c1ccc2c(c1)c(=O)n(C)c(=O)n2C | . | .
Cc1cccc(N2CSC3=C(C#N)C(c4ccc(F)cc4)CC(=O)N3C2)c1 (configuration not stated) | 4.1 | .
C=CCn1c(Cc2c(C)[nH]c3ccccc23)nnc1SCC(=O)NC(C)(C)C | . | .
O=C(CSC1=NC(c2ccccc2)=NCN1c1ccccc1)N1CCN(c2ccccc2)CC1 | . | .
COCc1nc2sc(C)c(-c3ccccc3)c2c(=O)[nH]1 | . | .
Cc1cc(C)c2oc(C(=O)NCC(c3ccco3)N3CCOCC3)cc(=O)c2c1 (configuration not stated) | . | .
O=C(O)c1ccc2c(c1)C1C=CCC1C(c1ccc(Cl)cc1)N2 (configuration not stated) | . | 19
COc1ccc(C(=O)CSc2n[nH]c(=O)n2C2Cc3ccccc3C2)cc1 | . | /
Cc1cc(Nc2ccc3c(c2)OCO3)n2nc(-c3ccco3)nc2n1 | / | 18
SMILES | CDC25B-CDK2 inh | HIV TAR-Tat
CN1/C(=C\c2cc[n+](C)cc2)Sc2ccccc21 | . | 7.52
COc1ccc(-c2onc(C)c2C)cc1S(=O)(=O)N(Cc1cccs1)C1CCCC1 | / | .
CCn1c(SCC(=O)Nc2nc(C)cs2)nnc1-c1cc2ccccc2o1 | / | 5.3
O=C(CSc1nc2c(c(=O)[nH]1)CCCC2)Nc1ccccc1Cl | . | .
CCCCc1nn2c(=O)cc(COC(=O)CC(C)C)nc2s1 | / | .
CC1(C)CC(=O)C2=C(C1)Nc1ccccc1NC2c1ccccc1F (configuration not stated) | . | .
O=C1c2ccccc2C(=O)N1CC12CC3CC(CC(Br)(C3)C1)C2 | . | /
O=S(=O)(Cc1ccc(Cl)cc1)c1ccc(Cl)nn1 | . | .
COc1ccc(CNc2ncnc3c2cnn3C)cc1 | / | .
O=C(NCc1ccco1)c1ccc2c(=O)[nH]c3c(C(=O)NC4CCCC4)sc(=S)n3c2c1 | / | 15.7
CCOC(=O)CSc1ccc([N+](=O)[O-])cc1Cl | . | /
O=C1c2ccccc2C(=O)c2c(NCCc3ccc(O)cc3)ccc(NCCc3ccc(O)cc3)c21 | . | /
Cc1ncc(-c2ccc(C)c(S(=O)(=O)Nc3ccccc3C)c2)o1 | / | .
O=C(C1CCCN(S(=O)(=O)N2CCOCC2)C1)N1CCN(c2ccc(F)cc2)CC1 (configuration not stated) | / | .
Cc1ccc(-c2cc3c4c(C)n(Cc5ccccc5)c(C)c4c(C)nn3c2)o1 | . | .
O=c1cc(-c2ccccc2)oc2c(O)c(O)ccc12 | . | 19
Cn1c(CSc2ccccc2)n[nH]c1=S | . | /
CN1CCN(c2cc(Nc3ccc4c(c3)OCCO4)c3c4c(onc24)-c2ccccc2C3=O)CC1 | 10.5 | .
O=C1C(=O)N(CC(O)CN2C(=O)C(=O)c3ccccc32)c2ccccc21 | . | 15
COc1cccc(C(=O)Nc2n[nH]c3ccccc23)c1 | 5.16 | /
Cn1c(=O)n(Cc2ccccc2Cl)c(=O)c2c1nc1n2CCN1Cc1ccco1 | . | /
O=C(Nc1ccc(Cl)cc1)Nc1nc2c(s1)CCCCCC2 | / | .
Cc1cc(NC(=O)N2CCCC2c2cccs2)ccc1Br (configuration not stated) | . | .
C=CCN1/C(=C/c2cc[n+](C)cc2)Sc2ccccc21 | . | 4.14
Cc1nc(CNC(=O)CC(C)C)cs1 | . | .
SMILES | CDC25B-CDK2 inh | HIV TAR-Tat
CCc1cccc(Nc2c3c(nc4ncnn24)CCCC3)c1 | / | .
COc1ccc(N2CSC3=C(C#N)C(c4ccc(Br)cc4)CC(=O)N3C2)c(OC)c1 (configuration not stated) | . | .
Cc1cc(C)n(-c2nc3c(c(C(F)(F)F)n2)CC(C)CC3)n1 (configuration not stated) | . | /
Cc1nc(N)sc1-c1csc(Nc2cccc(Cl)c2C)n1 | 9.37 | .
Cc1ccc(-c2cc3c4c(C)n(Cc5ccc6c(c5)OCO6)c(C)c4c(C)nn3c2)o1 | 22.9 | 35.5
Nc1ccc(O)c(-c2nc3ccc(N)cc3s2)c1 | . | 36
Cc1cc(NS(=O)(=O)c2ccc(NS(=O)(=O)c3cccs3)cc2)nc(C)n1 | . | .
O=C(NC1CC1)c1cnn2c(-c3ccccc3)cc(-c3ccccc3)nc12 | / | .
CCOC(=O)C1=C(C(=O)OCC)SC(=C2C(=S)C(C)(C)Nc3ccc(C)cc32)S1 | 18.6 | .
CCN(Cc1ccccc1)C(=O)CSc1nncn2c1cc1occc12 | / | 6.69
Cc1ccccc1Cn1cccc1CNS(=O)(=O)c1ccc2c(c1)CCCC2 | / | .
Cc1ccc(Nc2nc(N3CCCC3)nc3c2cnn3C)cc1 | / | .
COc1cccc2c1Oc1nc(-c3ccc(Br)cc3)[nH]c(=O)c1C2 | . | .
COc1ccc(-c2cc3c4c(C)n(Cc5ccc6c(c5)OCO6)c(C)c4c(C)nn3c2)cc1 | . | .
Cc1nn2cc(-c3ccccc3)cc2c2c(C)n(Cc3ccccc3)c(C)c12 | . | .
C/C(CC(C)(C)Nc1ccccc1)=N\O | 14 | /
O=C(Cc1cccs1)N1CCN(C2=NS(=O)(=O)c3ccccc32)CC1 | / | .
O=C(COc1ccccc1)Nc1nc(C2COc3ccccc3O2)cs1 (configuration not stated) | . | .
C1=C(c2ccc3c(c2)c2c4n3CCNC4CCC2)CCC1 (configuration not stated) | 13.8 | /
C=CCN(C(=O)CSc1nncn2c1cc1occc12)c1ccccc1 | / | .
COc1cccc(C2CC(=O)N3CN(C4CCCCC4)CSC3=C2C#N)c1 (configuration not stated) | 5.28 | .
COc1ccc(C)cc1-n1nnc(-c2nc(-c3ccccc3C)no2)c1N | / | .
COc1ccc(-c2noc(CN3CCCCC3)n2)cc1OC | . | .
O=c1c(-c2cc(O)c(O)c(O)c2)coc2cc(O)c(O)c(O)c12 | / | 26
